# Data published in PubChem BioAssay (EPA / NIEHS).
# Calls of active or inactive are those of the source. The calls were made as follows: active = hit-call score of the fitted dose curve at least 0.9, where 1 is the maximum; inactive = score below 0.9.
# Read-out: Interleukin-1 alpha (IL1a), IL1A (gene 3552)
# Experiment: BSK_LPS_IL1a: BioMAP Diversity Plus: LPS Assay for Interleukin-1 alpha (IL1a) Biomarker Activity (AID 2283080)
# Settings: primary human HUVEC with PBMC; actives raise or lower the signal
# Method: BSK_LPS is a cell-based, multiplexed-readout assay that uses umbilical vein endothelium and peripheral blood mononuclear cells, a human vascular primary cell co-culture, with measurements taken at 24 hours after chemical dosing in a 96-well plate.BSK_LPS_IL1a is an assay component measured in the BSK_LPS assay. It measures IL-a antibody related to regulation of gene expression using ELISA technology.Data from the assay component BSK_LPS_IL1a was analyzed into 1 assay endpoint. This assay endpoint, BSK_LPS_IL1a, was analyzed with bidirectional fitting relative to DMSO as the negative control and baseline of activity. Using a type of binding reporter, gain or loss-of-signal activity can be used to understand changes in the signaling as they relate to the gene IL1A. Furthermore, this assay endpoint can be referred to as a primary readout, because this assay has produced multiple assay endpoints where this one serves a signaling function. To generalize the intended target to other relatable targets, this assay endpoint is annotated to the cytokine intended target family, where the subfamily is interleukins.
# The levels of cell surface (or secreted, indicated by the prefix "s") biomarker endpoints were measured by ELISA. Overt cytotoxicity to cells in confluent adherent cultures (all systems other than the BT system) was assessed by measuring total protein levels using sulforhodamine B (SRB) staining in parallel cultures at the time of biomarker measurements, indicated as SRB endpoints. For proliferation assays for adherent cell types, individual cell types are cultured at sub-confluence and relative cell numbers quantified by SRB staining at time points optimized for each system (48 h: 3C and CASM3C systems; 72 h: BT and HDF3CGF systems; 96 h: SAg system). SRB was performed by staining cells with 0.1% SRB after fixation with 10% TCA and reading wells at 560 nm.Viability and proliferation of PBMC (T cells) was quantified by Alamar Blue reduction for the SAg and BT systems. For PBMC viability (referred to as PBMC Cytotoxicity within the assay endpoint names), cells were plated (75,000/well in a 96-well plate) and then chemical samples added for 1 h before addition of activators, SEB and TSST-1 (20 ng/mL final concentration each). Cells were incubated for 90 h. Then, Alamar Blue (20 uL/well) (Invitrogen, Cat DAL1100) was added for 6 h, and the plates were read with a fluorescence microplate reader at 546/580 nm (excitation/emission). For PBMC proliferation, cells were plated and activated as above but incubated for only 16 h prior to addition of Alamar Blue. Plates were read after 6 h.
Compound,AC50,outcome
O=C1OC2(c3cc(Br)c(O)c(Br)c3Oc3c2cc(Br)c(O)c3Br)c2c(Cl)c(Cl)c(Cl)c(Cl)c21,3.73 µM (active),
CC(=O)/C=C/C1=C(C)CCCC1(C)C,,inactive
O=[N+]([O-])c1cc(C(F)(F)F)ccc1Cl,,inactive
CCc1c(C)cc(N)c(CC)c1N,,inactive
Cc1ccc2n[nH]nc2c1,,inactive
C#C[C@]1(O)CC[C@H]2[C@@H]3CCC4=Cc5oncc5C[C@]4(C)[C@H]3CC[C@@]21C,,inactive
CC(C)(COC(=O)c1ccccc1)COC(=O)c1ccccc1,,inactive
CC(=O)O[C@]1(C(C)=O)CC[C@H]2[C@@H]3C[C@H](C)C4=CC(=O)CC[C@]4(C)[C@H]3CC[C@@]21C,,inactive
CC[Si](OC(C)=O)(OC(C)=O)OC(C)=O,,inactive
CCCCC/C=C/C=C/C=O,29.2 µM (active),
CNC[C@H](O)c1cccc(O)c1,,inactive
O=C(O)c1ccc([N+](=O)[O-])cc1,,inactive
CCn1c2ccccc2c2cc(N)ccc21,0.653 µM (active),
CC1COc2ccccc2N1C(=O)C(Cl)Cl (stereo not given),13.2 µM (active),
O=C1CCCCCCCCCCCCCCO1,,inactive
CCCCCCCCCCCCCCCCCC(=O)OCC(CC)CCCC (stereo not given),,inactive
C[C@H]1C[C@@H]2[C@H]([C@@H](O)C[C@@]3(C)[C@H]2CC[C@]3(O)C(=O)CO)[C@@]2(C)C=CC(=O)C=C12,,inactive
CCCCC(CC)COC(=O)/C=C\C(=O)OCC(CC)CCCC (stereo not given),,inactive
CN(CCOc1ccc(CC2SC(=O)NC2=O)cc1)c1ccccn1 (stereo not given),,inactive
N#Cc1ccc(CC(=NNC(=O)Nc2ccc(OC(F)(F)F)cc2)c2cccc(C(F)(F)F)c2)cc1,,inactive

Compound,AC50,outcome
NCCNCCN,,inactive
OC[C@H]1O[C@H](O[C@]2(CCl)O[C@H](CCl)[C@@H](O)[C@@H]2O)[C@H](O)[C@@H](O)[C@H]1Cl,,inactive
Nc1cc([N+](=O)[O-])ccc1O,,inactive
O=C=NC1CCC(CC2CCC(N=C=O)CC2)CC1 (stereo not given),,inactive
C=C(C)C(=O)O[C@H]1C[C@@H]2CC[C@@]1(C)C2(C)C,25.8 µM (active),
CC1CCC(C(C)CS)CC1S (stereo not given),36.3 µM (active),
COc1cc(C=O)ccc1OC(=O)C(C)C,,inactive
O=C(O)c1cn(C2CC2)c2cc(N3CCNCC3)c(F)cc2c1=O,,inactive
BrC1CCC(Br)C(Br)CCC(Br)C(Br)CCC1Br (stereo not given),4.58 µM (active),
CC(=O)OCCC(C)CC(C)(C)C (stereo not given),,inactive
c1ccc2c(c1)c1cccc3ccc4cccc2c4c31,,inactive
C=CCOC(=O)CCC1CCCCC1,,inactive
CCCCC(CC)COCCC#N (stereo not given),,inactive
CCCCCCCCC=O,,inactive
Cc1ccc(Nc2ccc(O)c3c2C(=O)c2ccccc2C3=O)cc1,,inactive
O=P(c1ccccc1)(c1ccccc1)c1ccccc1,,inactive
Nc1cc([N+](=O)[O-])ccc1Cl,,inactive
OC1OC[C@@H](O)[C@H](O)[C@H]1O (stereo not given in full),,inactive
CC(=O)Nc1ccccc1O,,inactive
Cc1ccc(O)c(C(C)(C)C)c1,36.2 µM (active),
